Our source for the Percent Effect values is ChEMBL document CHEMBL3988442, “University of Dundee, Small-Polar-MMV Screening Library” (2021).

What all share (design): scale not given: direction of the effect not stated beside the values
Assay [1] concerns the target Protein translocase subunit SecA (Escherichia coli (strain K12)) (UniProt P10408). In words: Assay to Identify E. coli SecA ATPase Inhibitors. Format: functional. As to conditions: 30 µM.
Assay [2] addresses T1, Ubiquitin-activating enzyme e1, putative (Leishmania donovani (strain BPK282A1)) (UniProt E9BSI1).
T1 sequence (whole entry): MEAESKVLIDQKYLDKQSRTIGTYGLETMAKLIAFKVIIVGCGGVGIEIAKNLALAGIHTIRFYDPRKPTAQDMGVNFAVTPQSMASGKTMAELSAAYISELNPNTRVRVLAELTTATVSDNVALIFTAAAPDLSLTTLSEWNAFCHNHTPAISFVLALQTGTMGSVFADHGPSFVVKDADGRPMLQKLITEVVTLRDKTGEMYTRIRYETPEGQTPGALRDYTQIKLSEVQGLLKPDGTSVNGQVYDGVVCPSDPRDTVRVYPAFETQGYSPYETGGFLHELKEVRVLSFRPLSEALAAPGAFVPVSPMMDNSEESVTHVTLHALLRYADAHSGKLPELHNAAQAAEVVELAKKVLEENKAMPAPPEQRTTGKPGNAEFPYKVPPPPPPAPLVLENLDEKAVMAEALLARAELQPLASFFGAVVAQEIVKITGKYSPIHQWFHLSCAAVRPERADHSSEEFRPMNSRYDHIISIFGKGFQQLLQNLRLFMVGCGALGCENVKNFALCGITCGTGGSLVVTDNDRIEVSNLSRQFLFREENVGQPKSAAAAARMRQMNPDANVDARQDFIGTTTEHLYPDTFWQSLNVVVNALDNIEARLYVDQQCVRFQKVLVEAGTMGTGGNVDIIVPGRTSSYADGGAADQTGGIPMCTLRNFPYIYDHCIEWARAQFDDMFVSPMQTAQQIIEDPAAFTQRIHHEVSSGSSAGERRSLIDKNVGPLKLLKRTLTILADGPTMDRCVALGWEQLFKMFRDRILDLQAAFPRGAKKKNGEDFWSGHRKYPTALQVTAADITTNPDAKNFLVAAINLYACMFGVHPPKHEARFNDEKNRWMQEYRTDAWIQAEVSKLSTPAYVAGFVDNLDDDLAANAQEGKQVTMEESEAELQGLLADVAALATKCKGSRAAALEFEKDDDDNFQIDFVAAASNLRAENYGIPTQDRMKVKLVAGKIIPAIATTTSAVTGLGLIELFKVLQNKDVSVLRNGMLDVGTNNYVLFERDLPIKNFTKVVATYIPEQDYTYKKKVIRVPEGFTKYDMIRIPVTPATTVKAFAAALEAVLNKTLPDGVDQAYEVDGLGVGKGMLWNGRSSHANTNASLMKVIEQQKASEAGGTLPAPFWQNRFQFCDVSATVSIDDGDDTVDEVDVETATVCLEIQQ
The assay can be described thus: Leishmania donovani Ubiquitin Activating Enzyme (LdE1). Format: functional. As to conditions: 30 µM.

Assay [3] has as its target AMP-activated protein kinase, AMPK (Homo sapiens) (UniProt P54646+O43741+P54619+Q9UGJ0+Q9Y478+Q13131+Q9UGI9). In words: AMP-dependent Kinase enzyme assay. An in vitro enzyme assay that detects ADP turnover that is directly proportional to AMPK activity. This uses naive AMPK that is activated during the assay with MK-8722. Type of assay: functional. As to conditions: 30 µM.

Assay [4] addresses Sialic acid-binding Ig-like lectin 9 (Homo sapiens) (UniProt Q9Y336). In words: Hs-Siglec9 ALPHAscreen SOP 20170721. Particulars: 10 µM. (In general: Alpha assays give light when donor and acceptor beads are brought close together.)
Assay [5] deals with Trypanosoma cruzi. The assay can be described thus: Trypanosoma cruzi phosphomannomutase and mannose-1-phosphate guanylyltransferase assay. Type of assay: functional. As to conditions: 10 µM.
For assay [6], the target named is T2, Arginase-2, mitochondrial (Homo sapiens) (UniProt P78540).
T2 sequence (whole entry): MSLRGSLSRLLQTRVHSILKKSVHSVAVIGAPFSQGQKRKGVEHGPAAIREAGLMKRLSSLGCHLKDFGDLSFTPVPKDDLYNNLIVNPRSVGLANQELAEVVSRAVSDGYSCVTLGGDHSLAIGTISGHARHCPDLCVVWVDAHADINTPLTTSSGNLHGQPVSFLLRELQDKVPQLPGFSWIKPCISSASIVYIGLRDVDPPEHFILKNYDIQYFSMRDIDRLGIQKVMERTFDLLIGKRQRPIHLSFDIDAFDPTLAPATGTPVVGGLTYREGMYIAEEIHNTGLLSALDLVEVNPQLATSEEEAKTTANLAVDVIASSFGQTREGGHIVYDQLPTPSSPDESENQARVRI
The assay can be described thus: in vitro enzyme assay to detect the production of urea directly proportional to the activity of Arginase II. Further: in the data most compounds retested in dose-response had high values. Particulars: 33.3 µM. Format: functional.

Assay [7] concerns the target T3, Proteasome subunit beta (Trypanosoma cruzi) (UniProt O96673).
T3 sequence (whole entry): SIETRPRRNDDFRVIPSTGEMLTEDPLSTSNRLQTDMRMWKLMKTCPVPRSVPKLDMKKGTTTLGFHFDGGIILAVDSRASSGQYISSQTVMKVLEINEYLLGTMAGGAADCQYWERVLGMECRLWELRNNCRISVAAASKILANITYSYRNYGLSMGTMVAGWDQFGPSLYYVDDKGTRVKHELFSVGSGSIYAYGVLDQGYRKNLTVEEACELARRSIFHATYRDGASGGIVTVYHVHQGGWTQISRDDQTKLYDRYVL
The assay can be described thus: Trypanosoma cruzi proteasome chymotrypsin-like activity (TcProtChymo) assay. Further: in the data most compounds retested in dose-response had high values. Type of assay: functional. As to conditions: 9.37 µM.

For assay [8], the species on record is Homo sapiens. In words: To identify inhibition of the IFN signalling (Jak-Stat) pathway via expression of an eGFP reporter gene under the control of an IFN-stimulated response element (ISRE) containing MxA promoter. Format: functional. As to conditions: 30 µM. For orientation: In a reporter assay the amount or activity of a reporter protein is the signal.
For assay [9], the target named is T4, Tyrosyl-tRNA synthetase, putative (Trypanosoma cruzi (strain CL Brener)) (UniProt Q4DSP6).
T4 sequence (whole entry): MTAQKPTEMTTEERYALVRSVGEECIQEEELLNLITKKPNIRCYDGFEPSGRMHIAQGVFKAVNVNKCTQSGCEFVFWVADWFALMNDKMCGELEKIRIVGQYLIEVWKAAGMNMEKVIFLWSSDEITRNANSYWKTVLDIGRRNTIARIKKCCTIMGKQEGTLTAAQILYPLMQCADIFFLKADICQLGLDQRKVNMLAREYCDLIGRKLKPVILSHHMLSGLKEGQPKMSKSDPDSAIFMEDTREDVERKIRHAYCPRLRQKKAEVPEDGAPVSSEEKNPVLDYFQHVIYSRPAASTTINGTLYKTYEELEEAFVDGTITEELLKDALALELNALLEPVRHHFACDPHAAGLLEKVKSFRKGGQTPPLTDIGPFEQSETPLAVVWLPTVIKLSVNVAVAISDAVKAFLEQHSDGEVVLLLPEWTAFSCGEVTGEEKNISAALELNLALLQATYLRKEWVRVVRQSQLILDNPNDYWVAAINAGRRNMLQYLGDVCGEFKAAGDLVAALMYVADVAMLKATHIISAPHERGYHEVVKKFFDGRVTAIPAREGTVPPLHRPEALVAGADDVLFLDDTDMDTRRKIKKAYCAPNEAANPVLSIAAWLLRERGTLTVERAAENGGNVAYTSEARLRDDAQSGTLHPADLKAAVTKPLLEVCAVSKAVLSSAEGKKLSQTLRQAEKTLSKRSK
In words: Trypanosoma cruzi tyrosyl tRNA synthetase (TcYRS) _High Tyrosine SOP. Further: in the data most compounds retested in dose-response had high values. Particulars: 30 µM. Format: functional.

Assay [10] has as its target T4, Tyrosyl-tRNA synthetase, putative (Trypanosoma cruzi (strain CL Brener)). In words: Trypanosoma cruzi tyrosyl tRNA synthetase (TcYRS) SOP. Type of assay: functional. As to conditions: 30 µM.
Assay [11] concerns the target Chromo domain-containing protein 1 (Saccharomyces cerevisiae (strain ATCC 204508 / S288c) (Baker's yeast)) (UniProt P32657). In words: ScCHD-1 Enzyme Inhibition Assay. Further: in the data most compounds retested in dose-response had high values. Format: functional. Particulars: 30 µM.

Molecules are shown by their SMILES. For some of these results: Measured potencies and affinities stand elsewhere.

Sialic acid-binding Ig-like lectin 9 (Homo sapiens), sequence (Q9Y336 whole entry): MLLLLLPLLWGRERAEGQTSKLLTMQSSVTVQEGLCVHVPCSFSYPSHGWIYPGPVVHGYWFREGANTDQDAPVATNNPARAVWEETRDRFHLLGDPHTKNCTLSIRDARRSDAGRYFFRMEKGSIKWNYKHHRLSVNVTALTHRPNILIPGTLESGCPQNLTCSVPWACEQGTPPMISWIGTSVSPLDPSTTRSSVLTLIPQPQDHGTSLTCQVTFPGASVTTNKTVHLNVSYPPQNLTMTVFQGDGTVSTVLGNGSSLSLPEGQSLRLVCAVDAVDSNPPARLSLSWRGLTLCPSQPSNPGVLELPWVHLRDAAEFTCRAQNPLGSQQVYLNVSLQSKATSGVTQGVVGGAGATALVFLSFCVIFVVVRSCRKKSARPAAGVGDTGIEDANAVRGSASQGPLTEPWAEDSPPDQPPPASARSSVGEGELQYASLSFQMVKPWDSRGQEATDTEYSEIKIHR
Chromo domain-containing protein 1 (Saccharomyces cerevisiae (strain ATCC 204508 / S288c) (Baker's yeast)), sequence (P32657 whole entry, the tested form may be a part): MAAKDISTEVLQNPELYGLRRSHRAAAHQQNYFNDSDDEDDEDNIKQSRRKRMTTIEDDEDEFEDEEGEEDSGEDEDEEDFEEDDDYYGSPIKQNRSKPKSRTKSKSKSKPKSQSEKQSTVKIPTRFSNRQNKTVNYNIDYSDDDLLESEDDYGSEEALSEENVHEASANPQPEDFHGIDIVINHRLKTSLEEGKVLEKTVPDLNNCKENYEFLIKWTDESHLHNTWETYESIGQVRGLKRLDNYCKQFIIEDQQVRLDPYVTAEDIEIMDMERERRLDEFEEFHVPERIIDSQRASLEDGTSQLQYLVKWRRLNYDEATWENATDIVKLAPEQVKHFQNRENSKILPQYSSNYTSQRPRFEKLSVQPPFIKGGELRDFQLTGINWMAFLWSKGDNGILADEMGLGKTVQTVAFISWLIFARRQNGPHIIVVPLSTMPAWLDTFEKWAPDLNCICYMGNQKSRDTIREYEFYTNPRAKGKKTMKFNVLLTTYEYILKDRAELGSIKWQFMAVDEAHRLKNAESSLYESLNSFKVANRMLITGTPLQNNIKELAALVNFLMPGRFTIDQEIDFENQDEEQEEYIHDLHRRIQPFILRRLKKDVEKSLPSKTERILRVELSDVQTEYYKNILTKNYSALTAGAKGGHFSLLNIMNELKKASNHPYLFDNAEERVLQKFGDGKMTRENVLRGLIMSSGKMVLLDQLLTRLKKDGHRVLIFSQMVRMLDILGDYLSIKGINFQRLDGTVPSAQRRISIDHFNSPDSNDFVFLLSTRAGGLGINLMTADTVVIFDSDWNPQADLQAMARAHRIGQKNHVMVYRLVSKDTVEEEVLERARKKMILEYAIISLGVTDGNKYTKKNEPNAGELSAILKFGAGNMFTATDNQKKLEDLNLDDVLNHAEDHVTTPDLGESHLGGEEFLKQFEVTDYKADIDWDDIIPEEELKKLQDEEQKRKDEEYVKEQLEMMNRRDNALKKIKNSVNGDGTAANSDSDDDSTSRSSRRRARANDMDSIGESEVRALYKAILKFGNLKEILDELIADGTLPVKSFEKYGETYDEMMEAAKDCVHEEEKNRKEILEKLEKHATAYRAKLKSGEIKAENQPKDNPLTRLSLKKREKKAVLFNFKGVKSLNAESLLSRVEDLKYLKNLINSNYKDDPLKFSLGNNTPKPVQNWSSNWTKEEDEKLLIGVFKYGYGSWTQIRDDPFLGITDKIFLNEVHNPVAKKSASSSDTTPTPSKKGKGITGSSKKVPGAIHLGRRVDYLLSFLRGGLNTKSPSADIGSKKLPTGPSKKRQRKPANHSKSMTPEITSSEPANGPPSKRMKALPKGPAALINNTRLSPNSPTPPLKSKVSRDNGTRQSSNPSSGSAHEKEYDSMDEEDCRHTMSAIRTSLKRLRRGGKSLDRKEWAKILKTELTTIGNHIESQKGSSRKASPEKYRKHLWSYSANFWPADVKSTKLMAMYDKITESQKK
Protein translocase subunit SecA (Escherichia coli (strain K12)), sequence (P10408 whole entry): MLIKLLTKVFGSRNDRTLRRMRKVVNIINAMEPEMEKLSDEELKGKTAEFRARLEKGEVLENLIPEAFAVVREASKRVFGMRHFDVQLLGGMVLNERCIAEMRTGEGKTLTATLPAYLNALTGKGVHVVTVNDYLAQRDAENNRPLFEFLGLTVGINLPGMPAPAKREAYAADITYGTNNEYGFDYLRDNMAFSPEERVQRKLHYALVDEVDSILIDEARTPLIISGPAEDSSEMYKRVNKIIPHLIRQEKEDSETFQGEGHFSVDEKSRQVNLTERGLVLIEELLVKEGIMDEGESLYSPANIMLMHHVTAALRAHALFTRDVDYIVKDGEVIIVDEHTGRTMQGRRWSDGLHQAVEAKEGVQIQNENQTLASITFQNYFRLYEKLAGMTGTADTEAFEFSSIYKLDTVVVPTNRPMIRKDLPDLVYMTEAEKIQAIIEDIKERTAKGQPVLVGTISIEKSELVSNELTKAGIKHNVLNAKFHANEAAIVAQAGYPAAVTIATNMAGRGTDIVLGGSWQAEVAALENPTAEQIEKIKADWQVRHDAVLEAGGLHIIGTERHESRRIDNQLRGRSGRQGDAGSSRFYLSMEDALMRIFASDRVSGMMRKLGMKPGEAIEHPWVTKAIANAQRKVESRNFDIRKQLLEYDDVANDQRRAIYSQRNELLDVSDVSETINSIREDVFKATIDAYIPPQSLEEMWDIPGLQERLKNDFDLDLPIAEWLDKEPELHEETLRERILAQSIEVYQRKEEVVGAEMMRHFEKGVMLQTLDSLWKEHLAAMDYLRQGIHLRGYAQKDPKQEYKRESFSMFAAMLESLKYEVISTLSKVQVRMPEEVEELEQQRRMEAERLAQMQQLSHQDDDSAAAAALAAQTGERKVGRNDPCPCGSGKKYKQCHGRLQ

As for `Cc1cc(-c2cnc(NCc3cccnc3)nc2C(C)C)on1`, the Percent Effect in assay [1] was -6.62%; in assay [2], 2.67%; in [3], 40.6%; in assay [4], -1.45%; in assay [5], -3.74%; in [6], -2.1%. Moreover, the Percent Effect in assay [7] was 3.79%; in assay [8] it was 56.7%; in assay [9], 1.06%; in assay [10], 1.28%; in [11], -1.52%.

As for `Cn1nc(C2CCCN(C(=O)CO)C2)cc1O` (stereo not drawn), the Percent Effect was -4.16% in assay [1]; -6.76% in [2]; -113% in assay [3]; -1.22% in assay [4]; -3.75% in assay [5]; -0.232% in assay [6]. In addition, the Percent Effect in assay [7] is 1.4%; in assay [8], -6.44%; in assay [9], -6.45%; in assay [10], -9.09%; in assay [11], -2.64%.

With `Cc1nccn1CCC1CCCCN1C(=O)c1ccc2[nH]nnc2c1` (stereo not drawn), the Percent Effect in [1] was -2.88%; in assay [2], 10.7%; in assay [3], -0.957%; in [4], 10%; in assay [5] it was 2.63%; in assay [6], 16.7%. Besides, the Percent Effect in assay [7] is 9.59%; in assay [8] it was 7.47%; in assay [9], 3.83%; in assay [10] it was 6.17%; in assay [11], -6.44%.

Regarding `CCn1cc(CN(C)S(=O)(=O)c2ccc(Cl)cc2)cn1`, the Percent Effect in assay [1] is -0.763%; in assay [2], 14.7%; in assay [3] it was 0.176%; in assay [4], -5.16%; in assay [5], -1.97%; in [6], -10%. The Percent Effect was 10.3% in [7]; 15% in [8]; 4.23% in assay [9]; 7.69% in assay [10]; -9.85% in [11].

As for `CS(=O)(=O)NCCCN1CCCCC1c1cc2ccccc2[nH]1` (stereo not drawn), the Percent Effect was -6.23% in assay [1]; 15.2% in [2]; -13% in [3]; 11.7% in [4]; 8.03% in assay [5]; -7.22% in assay [6]. Also, the Percent Effect in assay [7] is 5.65%; in [8], -8.5%; in assay [9] it was 1.48%; in [10], 16.5%; in assay [11] it was -7.23%.

On to `Cc1nc(C2CCCN(C(=O)c3ccc(N4CCCC4)nc3)C2)no1` (stereo not drawn), for which the Percent Effect in assay [1] is -3.94%; in assay [2], 3.8%; in assay [3], 7.78%; in assay [4], 4.58%; in assay [5], 3.18%; in [6], -8.39%. The Percent Effect is 1.37% in [7]; 13.9% in [8]; 4.17% in assay [9]; 12.7% in assay [10]; -26.5% in assay [11].

Regarding `Cc1ccc(C2CSCCN2C(=O)c2ccsc2)o1` (stereo not drawn), the Percent Effect in assay [1] was -7.12%; in assay [2], 8.11%; in [3], 5.16%; in assay [4] it was 3.24%; in assay [5] it was -1.66%; in assay [6], 4.22%. In addition, the Percent Effect in assay [7] is 8.15%; in assay [8], -0.446%; in [9] it was 1.07%; in assay [10], 6.17%; in assay [11] it was -3.21%.

Take `Cc1nnc(N2CCC(CS(N)(=O)=O)CC2)c(C#N)c1C`: the Percent Effect is -5.18% in assay [1]; 2.6% in assay [2]; -17.4% in [3]; -9.8% in assay [4]; 0.49% in assay [5]; -1.9% in assay [6]. For the same compound, the Percent Effect was 16.1% in assay [7]; 7.88% in assay [8]; 3.81% in [9]; 9.41% in assay [10]; -16.6% in assay [11].
